Reference: PMC4336329 (PLoS ONE, 2015)
In all, about 310,000 compounds went through this assay and about 14,000 (4.5%) showed an effect of 50% or more. Effects have a minus sign here. The sample as a whole holds a higher share of strong results than the screen did.

Target: human ether-à-go-go-related gene (hERG) potassium channel (human, UniProt Q12809)
Assay: primary screen, population patch clamp on CHO cells stably expressing hERG; higher = less effect of the substance
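Also: peak tail current of the secondary pulse compared with the same well before compound.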

Sequence of human ether-à-go-go-related gene (hERG) potassium channel (Q12809 whole entry, looked up): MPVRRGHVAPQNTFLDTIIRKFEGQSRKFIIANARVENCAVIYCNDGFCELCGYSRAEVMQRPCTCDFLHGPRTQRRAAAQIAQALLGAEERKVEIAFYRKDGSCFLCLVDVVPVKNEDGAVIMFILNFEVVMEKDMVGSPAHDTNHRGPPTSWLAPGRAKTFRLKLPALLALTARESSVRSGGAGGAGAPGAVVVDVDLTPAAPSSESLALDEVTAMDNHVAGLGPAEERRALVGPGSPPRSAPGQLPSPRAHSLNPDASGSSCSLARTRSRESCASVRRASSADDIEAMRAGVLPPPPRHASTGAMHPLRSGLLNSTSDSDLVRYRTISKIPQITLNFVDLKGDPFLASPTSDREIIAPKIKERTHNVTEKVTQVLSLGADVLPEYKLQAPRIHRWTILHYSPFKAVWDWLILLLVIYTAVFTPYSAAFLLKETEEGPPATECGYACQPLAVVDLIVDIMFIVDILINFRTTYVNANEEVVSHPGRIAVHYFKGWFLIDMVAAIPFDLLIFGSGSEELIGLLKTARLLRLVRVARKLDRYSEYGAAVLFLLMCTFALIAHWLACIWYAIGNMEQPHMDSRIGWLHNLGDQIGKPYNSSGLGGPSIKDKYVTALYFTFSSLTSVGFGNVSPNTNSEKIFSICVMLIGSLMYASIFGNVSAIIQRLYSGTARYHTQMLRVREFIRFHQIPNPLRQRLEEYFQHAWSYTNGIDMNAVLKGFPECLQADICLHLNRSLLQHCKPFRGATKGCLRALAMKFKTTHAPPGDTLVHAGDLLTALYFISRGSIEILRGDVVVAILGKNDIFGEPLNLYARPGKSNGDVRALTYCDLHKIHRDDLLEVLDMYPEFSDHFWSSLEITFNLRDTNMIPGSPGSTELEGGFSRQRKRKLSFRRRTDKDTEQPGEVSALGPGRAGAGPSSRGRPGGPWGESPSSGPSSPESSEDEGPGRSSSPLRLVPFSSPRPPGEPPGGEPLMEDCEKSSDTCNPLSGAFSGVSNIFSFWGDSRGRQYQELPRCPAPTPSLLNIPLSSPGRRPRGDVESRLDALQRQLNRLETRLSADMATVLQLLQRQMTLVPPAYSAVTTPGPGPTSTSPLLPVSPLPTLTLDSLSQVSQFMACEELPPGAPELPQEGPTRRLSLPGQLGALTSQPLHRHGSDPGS

| Structure (SMILES) | hERG current change (%, negative = inhibition) at 10uM [%] |
| --- | --- |
| COc1ccc(C(=O)NC(C)c2nnc(SCC(=O)NC3CCCC3)n2C)cc1 (stereo not shown) | 4.98 |
| Cc1onc(-c2ccccc2Cl)c1C(=O)Nc1ccc(OCC(=O)N2CCOCC2)cc1 | -3.95 |
| O=C(c1ccco1)N(CCC(c1ccccc1)c1ccco1)Cc1ccccc1 (stereo not shown) | -14.8 |
| CCN1CCN(Cc2ccc(NC(=O)c3ccc(C)c(NC(=O)c4csc(-c5ccncc5)n4)c3)cc2C(F)(F)F)CC1 | 7.22 |
| CN(C)C1=NC[C@H](Cc2ccccc2)N1CCc1cccc(F)c1 | -64.1 |
| Cc1cccc(C(=O)NCC2CCN(C(=O)c3cccc(C)c3)CC2)c1 | -51.2 |
| O=C(CCCn1c(SCc2cc(=O)n3cc(Cl)ccc3n2)nc2ccccc2c1=O)NCC1CCCO1 (stereo not shown) | -53.7 |
| Cc1ccc(S(=O)(=O)c2cc3c(=O)n4cccc(C)c4nc3n(C3CCCCC3)c2=N)cc1 | 15.7 |
| CN(c1ccccc1)S(=O)(=O)c1cccc(C(=O)NCc2ccccc2)c1 | -18.3 |
| CSc1ccccc1NC(=O)c1c(Br)cnn1C | -1.39 |
| O=C(CSc1nnnn1-c1ccc(Cl)cc1)NNC(=O)c1ccc([N+](=O)[O-])cc1 | -23.2 |
| Cc1cc(C)nc(SCc2ccc(C(=O)N/N=C/c3cccnc3)cc2)n1 | -17.3 |
| O=C(NCCCN1CCOCC1)/C(=C/c1ccc(F)cc1)NC(=O)c1ccccc1 | -73.5 |
| CCC(=O)Nc1cccc(NC(=O)c2cccc([N+](=O)[O-])c2)c1 | -61.2 |
| Cc1nc2cc(NC(=O)N3CCCC3)ccc2n1C | -1.21 |
| Cn1c(=O)n(C)c2cc(NS(=O)(=O)c3ccccc3)ccc21 | 4.09 |
| OCCOc1ccc(CN2CCCC(N3CCN(c4ccc(F)cc4)CC3)C2)cc1 (stereo not shown) | -69.8 |
| CC(NC(=O)CCn1nc(-c2ccc(Cl)cc2)ccc1=O)c1ccccc1 (stereo not shown) | -60.6 |
| COc1ccc(C)cc1NC(=O)C1CCN(C(=O)C2CC(=O)N(c3ccc(C)cc3)C2)CC1 (stereo not shown) | -23.1 |
| CCOC(=O)SC1=N/C(=C\c2ccc(N(C)C)cc2)C(=O)S1 | 14.9 |
| O=C1/C(=N\S(=O)(=O)c2cccs2)C([n+]2ccc(CCCc3ccccc3)cc2)=C([O-])c2ccccc21 | -70.5 |

| Structure (SMILES) | hERG current change (%, negative = inhibition) at 10uM [%] |
| --- | --- |
| Cc1ccc(OCC(=O)N2CCN(C(=O)c3cccnc3)CC2)cc1 | -4.29 |
| O=C(c1cnn2ccccc12)N1CCN(C2CCCCC2)CC1 | -9.39 |
| O=S(=O)(Nc1ccc(N2CCOCC2)cc1)c1ccc2ccccc2c1 | 3.3 |
| O=C(c1ccc(Cl)cc1)N1CCC2(CC1)OCCO2 | 13.2 |
| O=C(NC1CC2CCC1C2)c1ccco1 (stereo not shown) | -5.69 |
| CCN1CCN(C(=O)c2cc3c(s2)-c2c(C)cccc2OC3)CC1 | -17.8 |
| Cc1ccccc1C(=O)NCCCNC(=O)c1cnccn1 | 13.5 |
| O=C(NC1CCCC1)C1CCCN(S(=O)(=O)c2cnc[nH]2)C1 (stereo not shown) | 15.3 |
| O=C(NCC1CCCO1)c1ccc[nH]1 (stereo not shown) | 12.3 |
| COc1cc(OC)c2ccc(=O)oc2c1C(CCN1CCCCC1)c1ccc(N(C)C)cc1 (stereo not shown) | -16 |
| Cc1ccc(C(=O)c2nc(C(=O)NCCO)nc3ccccc23)cc1 | 25.8 |
| O=C(CCN1CCN(CCO)CC1)Nc1ccc(Br)cc1 | 1.76 |
| CCOC(=O)N1CCC(N2CCCC(CO)(Cc3cccc(OC)c3)C2)CC1 (stereo not shown) | -51.7 |
| CC(C)N(CCNC(=O)COc1ccc2oc3c(c2c1)CCCC3)C(C)C | -73.3 |
| O=C(CCC1CCCN(Cc2ccc3c(c2)OCCO3)C1)NCc1ccccc1F (stereo not shown) | -24.2 |
| COC(=O)c1cc(C(=O)N2CCN(c3cccc(Cl)c3)CC2)cc([N+](=O)[O-])c1 | -59 |
| Cc1ccc(CS(=O)Cc2ccc(C(=O)N3CCN(c4ccccc4)CC3)o2)cc1 (stereo not shown) | -14.8 |
| O=C(O)CC1S/C(=N\N=C2CCCCCC2)N(c2ccccc2)C1=O (stereo not shown) | 9.08 |
| CC(=O)OCC1(C)CN(c2ccccc2)NC1=O (stereo not shown) | 13.7 |
| COCc1nc(-c2ccc(-c3ccccc3)nc2OC)no1 | -2.5 |
| O=C(Nc1ccc(F)cc1)NC1CCN(Cc2ccccc2)CC1 | -36.7 |

| Structure (SMILES) | hERG current change (%, negative = inhibition) at 10uM [%] |
| --- | --- |
| Nc1c(S(=O)(=O)c2ccccc2)c2nc3ccccc3nc2n1CCN1CCOCC1 | -38.2 |
| Cc1sc2nc(CN3CCCC3)nc(N3CCN(S(=O)(=O)c4ccccc4)CC3)c2c1C | -67 |
| COC(=O)C1C(=O)CC(C)(O)C(C(=O)OC)C1/C=C/c1ccccc1 (stereo not shown) | -15.6 |
| C#CCNC(=O)C1=C[C@@H](c2ccccc2)C[C@@H](OCCCCO)O1 | -13.4 |
| COc1ccc(NC(=O)N2CCN(S(C)(=O)=O)CC2)cc1OC | -0.713 |
| O=C(c1cnc2n(c1=O)CCS2)N1CCN(c2ccccc2F)CC1 | -5.65 |
| CCCCOc1ccc(CN2CCN(CC)CC2)cc1 | -14.2 |
| Cc1ccccc1S(=O)(=O)Cc1ccc(C(=O)N2CCN(c3ccccc3F)CC2)o1 | -40.7 |
| Cc1ccc(N(CC(O)CN(C)C)S(=O)(=O)c2ccccc2)cc1.Cl (stereo not shown) | -68.1 |
| CCOCCn1c(CN2CCCC(C)C2)nc2c1c(=O)n(C)c(=O)n2C (stereo not shown) | 11.7 |
| COc1ccc(NC(=O)C2CCCO2)cc1 (stereo not shown) | -0.956 |
| Cc1ccc(CN2CCN(Cc3ccc(O)cc3)CC2CCO)o1 (stereo not shown) | -7.85 |
| O=c1[nH]c(N2CCN(Cc3ccccc3)CC2)nc2c1CCC2 | 18.9 |
| Cc1ccccc1-c1cc(C(=O)NCc2ccco2)n(CC2CC(c3cccnc3)=NO2)n1 (stereo not shown) | -15.6 |
| Cc1ccc(C(=O)OCC(=O)Nc2cccc(S(=O)(=O)N3CCCCC3)c2)o1 | 6.02 |
| CCCN(CC(=O)Nc1ccccc1C)C(=O)COc1c(C)cccc1C | -4.72 |
| Cc1nc2ccc(C(=O)O)cc2c2c1CC(C)S2 (stereo not shown) | -16 |
| COCCn1c(SCCN2CCOCC2)nc2c1c(=O)[nH]c(=O)n2C | 14.2 |
| Br.CCc1ccc(OCC(=O)NN2Cc3ccccc3C2=N)cc1 | -38.8 |
| CC(C)Cn1c(=S)[nH]c2ccccc2c1=O | 22 |
| COc1ccccc1C1CCN(Cc2ccc3ccccc3c2)CC1 | -75 |

| Structure (SMILES) | hERG current change (%, negative = inhibition) at 10uM [%] |
| --- | --- |
| COc1ccccc1NC(=O)CON=C(N)CC(=O)NC1CCCCC1 | -1.99 |
| CC(NC(=O)/C(=C/c1cccc([N+](=O)[O-])c1)NC(=O)c1ccco1)C(=O)O (stereo not shown) | 0.397 |
| CCOCC(=O)Nc1ccccc1C(=O)N1CCOCC1 | -0.166 |
| Cc1ccc(S(=O)(=O)N(C)c2ccc(C(=O)NCCc3ccccc3)cc2)cc1 | -6.94 |
| COc1cccc(CNC(=O)CCC2CCCN(C(=O)c3cc(C)[nH]n3)C2)c1 (stereo not shown) | 31.9 |
| O=C(Nc1ccc(F)cc1F)C1CCN(C(=O)c2ccc(Br)cc2)CC1 | -30.2 |
| CCn1nc(C)c(CN2CCC(n3nccc3NC(=O)Cc3ccccc3)CC2)c1C | 6.57 |
| Cc1nn(C)c(C)c1CNC(=O)Nc1cccc(Cl)c1C | 1.35 |
| COc1ccc(C(=O)N/N=C\c2coc3ccccc3c2=O)cc1 | 6.36 |
| O=C(CCc1cccc(Cl)c1)NC1CCCN(Cc2ccccc2F)C1 (stereo not shown) | -28.3 |
| COc1ccc(CN2CCCC(C(=O)c3cccc(C(F)(F)F)c3)C2)cc1O (stereo not shown) | -62.2 |
| CCCCC(=O)Nc1ccc(C(=O)Nc2ccc(OC)cc2[N+](=O)[O-])cc1 | -8.04 |
| COCCCNC(=O)c1cn(-c2cccc(OC)c2)c(=O)c2ccccc12 | 18.1 |
| Cc1ccc(Nc2nc3ccccc3c(=O)s2)cc1C | 6.94 |
| Cn1c(O)c(C=NC2CCN(Cc3ccccc3)CC2)c(=O)[nH]c1=O | -26.5 |
| Cc1ccc(NC(=O)C2CCCC2)cc1Cl | -2.92 |
| C/C(=N/NC(=O)c1ccn(C)n1)c1ccncc1 | 13.2 |
| CCn1cc(CN2CCN(Cc3ccccc3)C(CCO)C2)c2ccccc21 (stereo not shown) | -32 |
| OC(CN1CCOCC1)c1ccc(F)cc1 (stereo not shown) | 12.6 |
